The nature of test [1]: NCI Yeast Anticancer Drug Screen. Data for the rad50 strain (AID 155).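 Further: 0% = growth of vehicle-only cultures of the same strain.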 As to conditions: S. cerevisiae rad50 strain growth inhibition, stronger effect = higher value. Summed up: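 Cells are treated with compound, grown, and their growth is then scored against vehicle-only cultures of the same repair-deficient yeast strain.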
Test [2] can be described thus: NCI Yeast Anticancer Drug Screen. Data for the mec2-1 strain (AID 157). As to conditions: S. cerevisiae mec2-1 strain, stronger effect = higher value. Summed up: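 Mutant yeast (mec2-1) grown with compound; growth inhibition relative to vehicle control reported.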
Test [3] is described as follows: NCI Yeast Anticancer Drug Screen. Data for the sgs1 mgt1 strain (AID 161).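 Further: 0% = growth of cultures given vehicle only.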 Particulars: S. cerevisiae sgs1 mgt1 strain, stronger effect = higher value. Summed up:
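Growth of a repair-deficient yeast mutant was monitored after compound treatment and expressed as inhibition relative to vehicle-treated cultures.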

Test [4] in a line: NCI Yeast Anticancer Drug Screen. Data for the cln2 rad14 strain (AID 165).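 Further: 0% = growth equal to vehicle treated cultures.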 Particulars: S. cerevisiae cln2 rad14 strain, stronger effect = higher value. The procedure, abridged: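 Readout is yeast growth inhibition versus vehicle-treated controls, using a strain with cln2 and rad14 alterations exposed to compound.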
Test [5] can be described thus: NCI Yeast Anticancer Drug Screen. Data for the bub3 strain (AID 167). Particulars: S. cerevisiae bub3 mutant strain, stronger effect = higher value. The procedure, abridged:
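Part of a panel of yeast mutants defective in DNA damage repair or cell cycle regulation. Each strain is grown with compound, and inhibition is calculated relative to solvent-treated cultures.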

The nature of test [6]: NCI Yeast Anticancer Drug Screen. Data for the mlh1 rad18 strain (AID 175). Particulars: S. cerevisiae mlh1 rad18 strain growth inhibition, stronger effect = higher value. The procedure, abridged:
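Genetically defined yeast (DNA repair-deficient) exposed to compounds; growth inhibition determined relative to vehicle.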

The mark [7] stands for this setting: at 5.0 µM (retest, dose inferred, filed as 0.5).
The mark [8] stands for this setting: at 50.0 µM (retest, dose inferred, filed as 5.0).

SMILES strings stand for the structures. About 79,000 compounds went through this panel and 15% of them were active in at least one assay; those are over-represented in the sample as a whole. A number with no mark means an inactive call. Activity calls are given as the source filed them. No stated cut-off is given here; in the data, active means growth inhibition above about 70%; inactive means the rest.

As for `CCOP(=S)(OCC)SC(O)(C(F)F)C(F)F`, the growth inhibition in test [1] (setting [7]) was 5%; in test [1] (setting [8]), 34%; in test [1] (at 50.0 µM), 28.8%; in test [2] (setting [7]), -3%; in test [2] (setting [8]) it was 54%; in test [2] (at 50.0 µM), 22.9%. Moreover, the growth inhibition was 3% in test [3] (setting [7]); 62% in test [3] (setting [8]); 42% in test [3] (at 50.0 µM); -3% in test [4] (setting [7]); 32% in test [4] (setting [8]); 22.4% in test [4] (at 50.0 µM). The growth inhibition in test [5] (setting [7]) is -2%; in test [5] (setting [8]) it was 69%; in test [5] (at 50.0 µM), 39.4%; in test [6] (setting [7]) it was 0%; in test [6] (setting [8]), 78% (active); in test [6] (at 50.0 µM) it was 30.7%.
Regarding `CSc1ncc(COP(=S)(OCc2cnc(SC)nc2N)OCc2cnc(SC)nc2N)c(N)n1`, the growth inhibition was -1% in test [1] (setting [7]); -2% in test [1] (setting [8]); -39.3% in test [1] (at 50.0 µM); 15% in test [2] (setting [7]); -6% in test [2] (setting [8]); -5.35% in test [2] (at 50.0 µM). The growth inhibition in test [3] (setting [7]) was 1%; in test [3] (setting [8]) it was 3%; in test [3] (at 50.0 µM), -15.9%; in test [4] (setting [7]) it was 8%; in test [4] (setting [8]) it was -3%; in test [4] (at 50.0 µM) it was 23.9%. The growth inhibition was -1% in test [5] (setting [7]); -3% in test [5] (setting [8]); -2.3% in test [5] (at 50.0 µM); -1% in test [6] (setting [7]); 9% in test [6] (setting [8]); 23% in test [6] (at 50.0 µM).
For the compound `CC1=CC2OC3CC4OC(=O)/C=C/C=C/C(C(C)O)OCC(O)C(C)CC(=O)OCC2(CC1O)C4(C)C31CO1` (centres undefined), the growth inhibition was 39% in test [1] (setting [7]); 96% (active) in test [1] (setting [8]); 90.4% (active) in test [1] (at 50.0 µM); 40% in test [2] (setting [7]); 99% (active) in test [2] (setting [8]); 91.9% (active) in test [2] (at 50.0 µM). The growth inhibition in test [3] (setting [7]) was 48%; in test [3] (setting [8]), 94% (active); in test [3] (at 50.0 µM), 92.2% (active); in test [4] (setting [7]) it was 34%; in test [4] (setting [8]), 94% (active); in test [4] (at 50.0 µM), 90.3% (active). For the same compound, the growth inhibition in test [5] (setting [7]) was 25%; in test [5] (setting [8]), 95% (active); in test [5] (at 50.0 µM) it was 91% (active); in test [6] (setting [7]) it was 42%; in test [6] (setting [8]), 98% (active); in test [6] (at 50.0 µM) it was 89.2% (active).
Regarding `Cc1ccc(P(=O)(c2ccc(C)cc2)c2ccc(C)cc2)cc1.Cc1ccc(P(=O)(c2ccc(C)cc2)c2ccc(C)cc2)cc1.[Cl][Sn]([Cl])([Cl])[Cl]`, the growth inhibition in test [1] (setting [7]) is 4%; in test [1] (setting [8]), 1%; in test [1] (at 50.0 µM), -9.9%; in test [2] (setting [7]), 0%; in test [2] (setting [8]) it was 1%; in test [2] (at 50.0 µM), 0.85%. The growth inhibition in test [3] (setting [7]) is 2%; in test [3] (setting [8]) it was 6%; in test [3] (at 50.0 µM) it was 42.6%; in test [4] (setting [7]), 4%; in test [4] (setting [8]), 8%; in test [4] (at 50.0 µM) it was 4.1%. Besides, the growth inhibition in test [5] (setting [7]) is 13%; in test [5] (setting [8]), 72% (active); in test [5] (at 50.0 µM), 76.2% (active); in test [6] (setting [7]), 3%; in test [6] (setting [8]), 1%; in test [6] (at 50.0 µM), 38%.
As to `CCCNC(=O)Nc1ccc2c(c1)Cc1cc(N(CCCl)CCCl)ccc1-2`, the growth inhibition in test [1] (setting [7]) was 2%; in test [1] (setting [8]), 32%; in test [1] (at 50.0 µM) it was 39.1%; in test [2] (setting [7]), 0%; in test [2] (setting [8]) it was 16%; in test [2] (at 50.0 µM) it was 23.1%. Moreover, the growth inhibition in test [3] (setting [7]) is -4%; in test [3] (setting [8]), 73% (active); in test [3] (at 50.0 µM), 37.3%; in test [4] (setting [7]) it was 3%; in test [4] (setting [8]) it was -1%; in test [4] (at 50.0 µM), 24.9%. Moreover, the growth inhibition in test [5] (setting [7]) was 6%; in test [5] (setting [8]), 86% (active); in test [5] (at 50.0 µM), 76.5% (active); in test [6] (setting [7]), 3%; in test [6] (setting [8]), 52%; in test [6] (at 50.0 µM), 31.2%.
Turning to `O=C(O)C1C2c3cccc4cccc(c34)C12` (centres undefined), the growth inhibition is -139% in test [1] (setting [7]); 88% (active) in test [1] (setting [8]); 44.8% in test [1] (at 50.0 µM); -50% in test [2] (setting [7]); 72% (active) in test [2] (setting [8]); 87.6% (active) in test [2] (at 50.0 µM). The growth inhibition in test [3] (setting [7]) was -56%; in test [3] (setting [8]), 74% (active); in test [3] (at 50.0 µM), 40.4%; in test [4] (setting [7]) it was -41%; in test [4] (setting [8]), 78% (active); in test [4] (at 50.0 µM) it was 85.3% (active). Moreover, the growth inhibition is -59% in test [5] (setting [7]); 86% (active) in test [5] (setting [8]); 93.2% (active) in test [5] (at 50.0 µM); -112% in test [6] (setting [7]); 81% (active) in test [6] (setting [8]); 83.8% (active) in test [6] (at 50.0 µM).
With `S=C(S)N1CCOCC1`, the growth inhibition in test [1] (setting [7]) is 62%; in test [1] (setting [8]), 94% (active); in test [1] (at 50.0 µM) it was -11.9%; in test [2] (setting [7]), 50%; in test [2] (setting [8]) it was 84% (active); in test [2] (at 50.0 µM) it was 28.1%. In addition, the growth inhibition in test [3] (setting [7]) is 37%; in test [3] (setting [8]), 82% (active); in test [3] (at 50.0 µM) it was 42.7%; in test [4] (setting [7]), -2%; in test [4] (setting [8]) it was 75% (active); in test [4] (at 50.0 µM), -23.9%. Besides, the growth inhibition was 45% in test [5] (setting [7]); 86% (active) in test [5] (setting [8]); 98.3% (active) in test [5] (at 50.0 µM); 60% in test [6] (setting [7]); 88% (active) in test [6] (setting [8]); 19.5% in test [6] (at 50.0 µM).
`CC(C)C(=O)CP(=O)(O)O`: the growth inhibition is -10% in test [1] (setting [7]); 6% in test [1] (setting [8]); -18.1% in test [1] (at 50.0 µM); 8% in test [2] (setting [7]); -2% in test [2] (setting [8]); -22.6% in test [2] (at 50.0 µM). Besides, the growth inhibition in test [3] (setting [7]) is -9%; in test [3] (setting [8]), -4%; in test [3] (at 50.0 µM), -30.5%; in test [4] (setting [7]), -31%; in test [4] (setting [8]), -13%; in test [4] (at 50.0 µM), 70.2% (active). Further, the growth inhibition was 7% in test [5] (setting [7]); 4% in test [5] (setting [8]); -21.6% in test [5] (at 50.0 µM); 7% in test [6] (setting [7]); 9% in test [6] (setting [8]); -7.2% in test [6] (at 50.0 µM).

The values are drawn from PubChem BioAssay (NCI).
